Data on 6 compounds can be found in PubChem BioAssay.

The nature of assay [1]: reducers of endogenous Her2 protein level, primary screen, SKBR3 breast tumor cells, AlphaScreen, ATP viability (AID 461).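 As to Her2 level: lower value means less Her2 protein in the cells.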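 As to viability: percent of carrier control wells set as 100% viability.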 The settings on record: 18-24 h, measured here: SKBR3 viability, ATP luminescence, at 10 µM.
The target of assay [2] is Receptor tyrosine-protein kinase erbB-2 (Homo sapiens) (UniProt P04626). Described as above. The settings on record: 18-24 h, at 10 µM, stronger effect = lower value.
Assay [3] can be described thus: SK-BR-3 cell growth inhibitors, pilot screen, 24 h, human (AID 572;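 active = viability at or below 10% of carrier control in both of two separate runs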;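 also: compound exposure lasted between 18 and 24 h rather than exactly 24 h; 100% = carrier-treated control wells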). The settings on record: SK-BR-3 viability, CellTiter-Glo luminescence, at 10 µM, stronger effect = lower value.
Assay [4] in a line: HUVEC growth inhibition – cell-based, human, primary screen (AID 575;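 active = viability at or below 30% in both replicate assays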;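 also: 100% = median of untreated cell wells with 0.1% DMSO on each plate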). The settings on record: HUVEC proliferation, CellTiter-Glo luminescence, 72 h; at 10 µM; stronger effect = lower value.
Assay [5] can be described thus: growth inhibitors of H69AR lung tumor, primary screen, human, duplicate replicates (AID 580;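 active = viability at or under a set limit in both replicates, limit being median viability minus 3 SD, cut at about 48% in these data, passing the limit was not always enough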;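 also: 100% = mean luminescence of untreated wells and 0% = no signal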). The settings on record: H69AR lung tumor cells viability, ATP luminescence, 72 h; at 10 µM; stronger effect = lower value.
The nature of assay [6]: reversal of MRP1-mediated doxorubicin resistance, pilot screen, H69AR cells, doxorubicin co-treatment (AID 601;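 active = viability loss from added drug above about 55%, and viability with drug at most 40%, in both replicates, limit read from the data, passing the limit was not always enough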). The settings on record: CellTiter-Glo, 72 h, at 10 µM; for differential viability (reversal): stronger effect = higher value.
The nature of assay [7]: 384-well plate pilot, post-Golgi transport modulator project, inhibition of yeast transport mutant growth (AID 636; in the data active = inhibition above about 31%). The settings on record: absorbance 615 nm, about 18 h, stronger effect = higher value.
Assay [8] in a line: growth suppression of yeast trafficking mutant, preliminary HTS, modulators of trafficking downstream of Golgi apparatus project, 1536-format plate, OD 615 nm (AID 637; in the data active = inhibition above about 30%). The settings on record: yeast transport mutant growth, absorbance 615 nm, 18 h; stronger effect = higher value.
Assay [9] is described as follows: OD615 S. cerevisiae growth inhibition, permissive medium, pilot counter-assay, permissive growth control for S. cerevisiae lifespan shortening project (AID 705;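 active = growth inhibition above 25% in both replicates, a cutoff set 3 SD above the mean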). The settings on record: OD615, 24 h, at 10 µM, stronger effect = higher value.
Assay [10] is described as follows: Restrictive medium S. cerevisiae growth inhibition, OD615, pilot screen of yeast lifespan reduction project, restrictive growth control (AID 706;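 active = growth inhibition above a set limit, 3 SD over mean compound inhibition, in both replicates, cut at about 43% in these data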;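 also: modified DeaD lifespan yeast strain shifted to restrictive glucose medium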). The settings on record: OD615, 48 h, at 10 µM, stronger effect = higher value.
The nature of assay [11]: viability gain of MRP-1-high H69AR cells under doxorubicin, pilot screen, MRP-1 activator project, CellTiter-Glo, duplicate (AID 807;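 active = viability increase at or above a cutoff of the median across tested compounds plus 3 SD, cut at about 8.5% in these data, passing the limit was not always enough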;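 also: compound pretreatment 18-22 h then 72 h combined with doxorubicin; 0% = doxorubicin alone and 100% = vehicle without doxorubicin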). The settings on record: H69AR viability with doxorubicin, CellTiter-Glo luminescence; at 10 µM; stronger effect = higher value.
Assay [12] can be described thus: growth suppression of beta-catenin knockout HCT116, pilot screen, human colon tumor cells (AID 823;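 active = cell viability at or below a set limit in both duplicate runs, the limit being the all-compound median minus 4 SD, cut at about 23% in these data, passing the limit was not always enough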;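 also: 0% = wells killed by 20 µM Hyamine and 100% = untreated DMSO cell wells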). The settings on record: CellTiter-Glo, 60 h, at 10 µM, stronger effect = lower value.
Assay [13] in a line: growth suppression of PTEN-deleted HCT116, pilot screen, cell-based, HCT116 clonal line, CellTiter-Glo (AID 824;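 active = viability at or below 27.92% in each of two runs, the all-compound median minus 4 SD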;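 also: 0% = 20 µM Hyamine control and 100% = vehicle cell control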). The settings on record: 60 h, at 10 µM, stronger effect = lower value.
Assay [14] can be described thus: inhibitors of the yeast RAM network, pilot screen, dse1pr::URA3 reporter, 5-FOA selection (AID 869;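 active = inhibition over a set limit, the all-compound mean plus 3 SD, in both replicate runs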;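 also: 0% = DMSO wells with no growth and 100% = 10 µM 1-NA-PP1 with full growth; RAM network block rescues cells from 5-FOA so hits raise OD615 growth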). The settings on record: S. cerevisiae dse1pr::URA3 5-FOA growth, OD615, 2 d; at 10 µM; stronger effect = higher value; strain carries analog-sensitive mutant Cbk1 kinase.
The nature of assay [15]: RAM signaling pathway blockade in yeast – S. cerevisiae, Pdr1DBD-CYC8 efflux-inhibited sensitized strain, primary screen (AID 1298;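 active = RAM network inhibition above 8.4% in each of two replicates, 3 SD over the compound average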;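 also: 0% = DMSO untreated cells without growth and 100% = 10 µM 1-NA-PP1 full growth; higher means more yeast growth rescued from 5-FOA killing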). The settings on record: S. cerevisiae cbk1-as DSE1-URA3 strain, 5-FOA growth OD615, 2 d; at 50 µM; stronger effect = higher value.
[16] abbreviates: H69AR cells + 2 uM doxorubicin, measured here: viability with 2 uM doxorubicin, stronger effect = lower value.
Where [17] appears, read: H69AR cells, compound alone cytotoxicity.

The structures appear in SMILES notation. Inconclusive results are not listed. Activity calls are given as the source filed them.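 The calls were made as follows, unless noted: active = Her2 level under about 52% in both replicate screens, with viability over 70% of control (limit read from the data); inconclusive = Her2 under the limit in one screen only, or viability under 70%; inactive = Her2 level above the set limit.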

Chain of Receptor tyrosine-protein kinase erbB-2 (Homo sapiens) (P04626 whole entry, looked up): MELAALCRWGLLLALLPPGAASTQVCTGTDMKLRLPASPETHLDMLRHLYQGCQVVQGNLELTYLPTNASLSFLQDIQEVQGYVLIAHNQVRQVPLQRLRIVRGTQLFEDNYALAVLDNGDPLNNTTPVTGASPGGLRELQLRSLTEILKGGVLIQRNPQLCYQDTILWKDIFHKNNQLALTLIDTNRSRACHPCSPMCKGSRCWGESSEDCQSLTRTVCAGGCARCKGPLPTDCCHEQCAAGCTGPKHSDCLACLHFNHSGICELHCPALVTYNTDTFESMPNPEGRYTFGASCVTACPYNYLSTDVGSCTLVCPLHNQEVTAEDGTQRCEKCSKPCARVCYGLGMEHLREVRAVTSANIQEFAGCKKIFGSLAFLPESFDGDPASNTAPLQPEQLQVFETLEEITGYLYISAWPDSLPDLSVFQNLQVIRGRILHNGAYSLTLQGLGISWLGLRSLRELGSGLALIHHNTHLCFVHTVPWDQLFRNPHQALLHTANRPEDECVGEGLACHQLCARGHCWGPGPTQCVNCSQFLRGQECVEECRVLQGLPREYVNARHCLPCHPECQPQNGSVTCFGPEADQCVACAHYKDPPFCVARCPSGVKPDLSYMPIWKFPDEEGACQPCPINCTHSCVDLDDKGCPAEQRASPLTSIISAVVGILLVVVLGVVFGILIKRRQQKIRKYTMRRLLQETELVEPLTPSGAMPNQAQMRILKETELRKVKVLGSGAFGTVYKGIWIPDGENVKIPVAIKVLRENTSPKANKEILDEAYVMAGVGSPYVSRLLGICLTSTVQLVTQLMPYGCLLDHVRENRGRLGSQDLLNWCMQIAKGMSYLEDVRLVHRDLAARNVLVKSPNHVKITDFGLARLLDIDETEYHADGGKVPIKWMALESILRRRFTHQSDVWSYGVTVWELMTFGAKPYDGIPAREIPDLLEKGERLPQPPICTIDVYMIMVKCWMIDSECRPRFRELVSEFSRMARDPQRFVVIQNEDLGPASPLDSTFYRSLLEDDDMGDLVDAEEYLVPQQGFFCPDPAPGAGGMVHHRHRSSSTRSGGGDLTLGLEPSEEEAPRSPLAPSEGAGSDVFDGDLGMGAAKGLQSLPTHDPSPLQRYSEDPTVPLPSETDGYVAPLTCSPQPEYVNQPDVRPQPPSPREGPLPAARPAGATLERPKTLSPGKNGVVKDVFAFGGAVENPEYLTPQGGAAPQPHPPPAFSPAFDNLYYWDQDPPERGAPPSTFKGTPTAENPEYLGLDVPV

On to `Cc1ccc(C)c2[nH]c(=O)c(CCNC(=O)CC(C)(C)C)cc12`, for which the viability is 88% in assay [1]; 88% (inactive) in assay [3]; 103% (inactive) in assay [4]; 90.9% (inactive) in assay [5]; 69.7% in assay [6] (setting [16]); 90.9% in [6] (setting [17]). Also, the viability in [12] was 104% (inactive); in assay [13], 92.6% (inactive). Besides, in [2], the Her2 level is 105% (inactive). For the same compound, the differential viability (reversal) in assay [6] (H69AR cells + 2 uM doxorubicin) was 21.2% (inactive). In addition, the figures for the inhibition in [7], in assay [8] and in assay [14] were -4.27% (inactive), -4.5% (inactive) and 1.04% (inactive), respectively. Further, the growth inhibition in assay [9] is -4.09% (inactive); in assay [10], -11.6% (inactive). For the same compound, the viability increase in assay [11] is 1.59% (inactive). In addition, the RAM network inhibition in assay [15] is 4.85% (inactive).

For the compound `CC1CCN(Cc2nc3c(c(=O)n(C)c(=O)n3C)n2Cc2cccc3ccccc23)CC1`, the viability in [1] is 84%; in [3], 84% (inactive); in assay [4] it was 98% (inactive); in assay [5] it was 84.9% (inactive); in [6] (setting [16]), 89.2%; in [6] (setting [17]) it was 84.9%. Also, the viability in [12] was 87% (inactive); in [13], 88.2% (inactive). Also, the Her2 level in [2] was 86.5% (inactive). In addition, the differential viability (reversal) in [6] (H69AR cells + 2 uM doxorubicin) was -4.26% (inactive). Besides, the results for the inhibition in [7], in assay [8] and in assay [14] were -4% (inactive), 3.67% (inactive) and 0.115% (inactive), respectively. Further, the growth inhibition is -0.525% (inactive) in [9] and 0.35% (inactive) in assay [10]. The viability increase in assay [11] is -1.93% (inactive). The RAM network inhibition in [15] was 7.49% (inactive).

As for `CCN(CC)C(=O)Oc1ccc(NC(C)=O)cc1`, the viability in [1] was 88.5%; in [3], 88.5% (inactive); in assay [4] it was 97.4% (inactive); in assay [5] it was 93.6% (inactive); in assay [6] (setting [16]) it was 94.6%; in assay [6] (setting [17]), 93.6%. For the same compound, the viability is 105% (inactive) in [12] and 108% (inactive) in [13]. Further, the Her2 level in assay [2] was 108% (inactive). Further, the differential viability (reversal) in assay [6] (H69AR cells + 2 uM doxorubicin) is -0.975% (inactive). Besides, the inhibition in assay [7] is 0.91% (inactive); in assay [8] it was -6.33% (inactive); in assay [14], 1.06% (inactive). Moreover, the growth inhibition in assay [9] is -4.01% (inactive); in [10], -12% (inactive). For the same compound, in assay [11], the viability increase was -0.49% (inactive). Further, the RAM network inhibition in assay [15] was 1.82% (inactive).

In the case of `O=C(Nc1cccc(Cl)c1)N1CCN(Cc2ccccc2)CC1`, the viability in assay [1] is 98.5%; in [3], 98.5% (inactive); in assay [4] it was 103% (inactive); in assay [5], 84.2% (inactive); in assay [6] (setting [16]), 78.7%; in assay [6] (setting [17]), 84.2%. The figures for the viability in assay [12] and in assay [13] were 92.1% (inactive) and 86.4% (inactive), respectively. Moreover, the Her2 level in assay [2] is 99% (inactive). Moreover, in [6] (H69AR cells + 2 uM doxorubicin), the differential viability (reversal) is 5.49% (inactive). In addition, the inhibition in assay [7] was -6% (inactive); in [8], -0.49% (inactive); in assay [14], 1.24% (inactive). Besides, the growth inhibition is -4.47% (inactive) in [9] and -8.27% (inactive) in assay [10]. Besides, in assay [11], the viability increase is -1.11% (inactive). Besides, the RAM network inhibition in assay [15] is 3.81% (inactive).

As to `Cc1nc2ccccn2c1/C(O)=C1\C(=O)C(=O)N(CCCN(C)C)C1c1ccc(F)cc1` (configuration not stated), the viability is 89% in assay [1]; 89% (inactive) in assay [3]; 94.4% (inactive) in [4]; 90.8% (inactive) in assay [5]; 105% in assay [6] (setting [16]); 90.8% in assay [6] (setting [17]). In addition, the viability in assay [12] was 104% (inactive); in assay [13] it was 88.1% (inactive). Moreover, the Her2 level in assay [2] was 91% (inactive). In addition, in [6] (H69AR cells + 2 uM doxorubicin), the differential viability (reversal) is -13.7% (inactive). Moreover, the inhibition in [7] is 0.4% (inactive); in assay [8], 3.11% (inactive); in assay [14], 0.255% (inactive). Also, the growth inhibition in assay [9] was -6.91% (inactive); in assay [10], -14% (inactive). In assay [11], the viability increase is -2.7% (inactive). Besides, the RAM network inhibition in [15] was -2.2% (inactive).

As to `Cc1cc(N)n2nc(-c3ccccc3)cc2n1`, the viability in [1] was 95%; in [3], 95% (inactive); in assay [4] it was 57.4% (inactive); in assay [5], 80.1% (inactive); in [6] (setting [16]) it was 68.5%; in assay [6] (setting [17]), 80.1%. Moreover, the viability in assay [12] was 65.1% (inactive); in [13], 65.3% (inactive). The Her2 level in assay [2] was 71% (inactive). Besides, the differential viability (reversal) in [6] (H69AR cells + 2 uM doxorubicin) is 11.5% (inactive). In addition, the inhibition in [7] was -1.82% (inactive); in assay [8], -0.33% (inactive); in [14], 1.33% (inactive). Moreover, the figures for the growth inhibition in [9] and in assay [10] were -14.1% (inactive) and -13.9% (inactive), respectively. For the same compound, in assay [11], the viability increase was -3.46% (inactive). In assay [15], the RAM network inhibition was 4.23% (inactive).
